Shown are actives, neighbours in structure and some others; about 3.7% of the full set was active somewhere.
tim23-1 inh: tim23-1 yeast growth inhibition; S. cerevisiae tim23-1 growth, BacTiter-Glo luminescence, 24 h; inhibition, % at 20 µM; 1.3% of 330,000 active;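 active = growth inhibition of the mutant yeast at or above 50%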;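 note: temperature-sensitive mutant grown at 25 °C; plate controls were DMSO-treated mutant yeast for no effect and medium wells lacking yeast for full effect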
TIM10 inh: inhibits growth of TIM10 yeast strain. S. cerevisiae TIM10 strain growth, BacTiter-Glo luminescence, 24 h. AID 463195. inhibition, % at 10 µM. 1.4% of 330,000 active;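 active = inhibition of 40% or more at the single tested concentration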;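 note: wild-type TIM10 isogenic control strain grown at permissive 25 °C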
tim10-1 inh: growth inhibitors of tim10-1 mutant yeast | 2.2% of 330,000 active | inhibition, % at 20 µM | S. cerevisiae tim10-1 ts strain growth, BacTiter-Glo, 24 h;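 active = inhibition of at least 40%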;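 note: mutant grown at 25 °C; 0% = DMSO wells with yeast and 100% = wells holding no yeast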
NLRP3 yeast inh: NALP3 inhibition in yeast. 0.39% of 330,000 active. inhibition, % at 10 µM. AID 2825. Yeast reconstituted NLRP3/ASC/caspase-1, beta-gal luminescence, 24 h;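 active = inhibition of 50% or more; inactive = inhibition below 50%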;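 note: plate controls were induced DMSO wells for no effect and uninduced yeast grown without galactose for full effect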
PfHsp90 set2: growth inhibition of yeast expressing Plasmodium Hsp90; S. cerevisiae expressing PfHsp90, BacTiter-Glo ATP, 48 h; yeast lacking PDR1 and PDR3 efflux regulators; inhibition, % at 9.4 µM; 0.32% of 310,000 active;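 active = every replicate shows inhibition above about 80%, whatever the replicate mean, limit read from the data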;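 note: 0% = DMSO neutral controls and 100% = 20 µM radicicol positive controls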
NALP3 confirm: confirmation of NALP3 inhibitors in yeast. shares compounds with NLRP3 yeast inh. yeast expressing human NALP3, luminescence. inhibition, % at 10 µM. 81% of 1,300 active. AID 435006; in the data active = inhibition above about 48%
Casp1 ASC ctr: counter-screen for NALP3 inhibitors: yeast caspase-1-ASC; shares compounds with NLRP3 yeast inh; inhibition, % at 10 µM; AID 488784; 66% of 1,000 active; yeast expressing Caspase-1-ASC, luminescence counter screen
NALP3 yeast rt: yeast NALP3 inhibition, confirmed on retest; yeast expressing human NALP3, luminescence read-out; 53% of 1,000 active; inhibition, % at 10 µM; shares compounds with NLRP3 yeast inh; AID 488794
tim10-1 confirm: tim10-1 yeast growth inhibition, confirmed | shares compounds with tim10-1 inh | S. cerevisiae tim10-1 ts strain growth, BacTiter-Glo, 24 h | inhibition, % at 20 µM | 56% of 7,400 active;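 active = inhibition of yeast growth at or above a set limit in either of two repeat tests at 20 µM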;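 note: tim10-1 mutant grown at permissive 25 °C to find synthetic lethal compounds; 0% = DMSO yeast wells and 100% = medium wells without yeast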
TIM10 conf: confirmation of TIM10 yeast growth inhibitors; shares compounds with TIM10 inh; S. cerevisiae tim10 strain growth, BacTiter-Glo luminescence, 24 h; inhibition, % at 10 µM; 63% of 4,600 active;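 active = inhibition of yeast growth at or above a set limit in either of two replicates at 10 µM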;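 note: this counterscreen used the strain with wild-type TIM10; 0% = yeast with DMSO and 100% = medium wells lacking yeast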
tim23-1 confirm: tim23-1 yeast growth inhibition, confirmed | shares compounds with tim23-1 inh | S. cerevisiae tim23-1 growth, BacTiter-Glo luminescence, 24 h | inhibition, % at 20 µM | 83% of 4,400 active;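 active = inhibition above about 39% in either of two replicate wells at 20 µM, limit read from the data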;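 note: temperature-sensitive tim23-1 mutant grown at 25 °C; 0% = DMSO wells with yeast and 100% = medium wells without yeast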
* hit, by the source's call; . = no result shown. Cut-off read from the data, not from the text of the source, unless noted: active = inhibition above about 50%; inactive = the rest.

SMILES	tim23-1 inh	TIM10 inh	tim10-1 inh	NLRP3 yeast inh	PfHsp90 set2	NALP3 confirm	Casp1 ASC ctr	NALP3 yeast rt	TIM10 conf	others
CSc1ccc(C2N=C(c3ccccc3)NO2)cc1 (stereo not given)	20.8	25.8	-7.9	21.5	17.6	.	.	.	.
COc1cccc(NC(=O)c2cccs2)c1	50.7*	66.4*	27.2	68.1*	.	81.4*	71.3*	56.5*	55.6*	tim23-1 confirm=75.1*
Cc1nnc(SCC(=O)Nc2cc(C(F)(F)F)ccc2N2CCOCC2)o1	-3.7	11.7	14.8	-7.4	.	.	.	.	.
CC(C)C(NC(=O)c1ccc(F)cc1)C(=O)OCC(=O)N1CC(=O)Nc2ccccc21 (stereo not given)	6.3	6.3	0.1	11.3	3.6	.	.	.	.
COc1ccc(C(=O)CC(=O)Nc2ccc([N+](=O)[O-])cc2)cc1	63.7*	35.1	13.0	67.0*	-11.2	74.8*	77.7*	82.5*	.	tim23-1 confirm=73.7*
Oc1c(/C=N/c2ccccn2)sc2ccccc12	36.6	69.4*	29.5	65.2*	15.8	75.9*	43.6	70.2*	62.0*
CC(C)OCCOc1ccc2oc(-c3ccco3)cc(=O)c2c1	23.1	-4.6	19.7	41.8	6.4	.	.	.	.
CCOC(=O)c1c(N)sc2c(NC(C)=O)cccc12	15.0	27.2	-4.7	8.1	7.5	.	.	.	.
Nc1nc(-c2ccc(Oc3ccccc3)cc2)cs1	57.1*	6.9	11.2	96.8*	-108.1	57.0*	98.8*	99.4*	.	tim23-1 confirm=48.2*
C=CCc1c(C)c(C#N)c2nc3ccccc3n2c1NCCN(C)C	43.0	80.1*	49.2*	53.8*	108.8*	80.6*	77.9*	42.0	84.8*	tim10-1 confirm=60.0*
O=C(Nc1cccc(S(=O)(=O)N2CCCCC2)c1)c1ccc2ccccc2n1	25.1	40.6*	44.3*	-104.5	-36.9	-58.0	.	.	5.2	tim10-1 confirm=21.2
O=C(Nc1cccc(Cl)c1)c1ccc2ncsc2c1	30.7	50.1*	24.5	67.5*	13.3	85.8*	80.8*	76.3*	45.2*
COc1cccc(C(=O)Nc2ccccc2)c1	50.2*	44.1*	25.3	50.8*	18.6	80.5*	47.6	38.7	27.0	tim23-1 confirm=57.5*
Cc1cccc(NCC(=O)N/N=C\c2c[nH]c3ccccc23)c1	14.5	32.3	21.2	-4.6	6.4	.	.	.	.
Cc1csc(=NC(=O)c2ccccc2)n1C	55.3*	44.3*	3.2	61.6*	.	74.8*	73.2*	68.5*	37.7*	tim23-1 confirm=54.4*
O=C(/C=C/c1cccc(Cl)c1)c1nc2ccccc2[nH]1	15.2	57.8*	50.1*	92.4*	65.0	84.8*	99.0*	93.2*	62.8*	tim10-1 confirm=40.7*
COc1cccc(C(C[N+](=O)[O-])c2c(C)[nH]n(-c3ccccc3)c2=O)c1 (stereo not given)	27.3	62.1*	51.4*	51.9*	14.3	58.1*	20.6	22.0	89.2*	tim10-1 confirm=64.5*
COc1ccc(-n2cnc3cc(NC(=O)c4ccco4)ccc32)cc1	28.5	66.4*	29.4	58.2*	5.6	79.8*	62.2*	69.8*	53.8*
O=C(Nc1cccc(S(=O)(=O)N2CCCC2)c1)c1ccc2ccccc2n1	-2.3	43.0*	46.5*	-128.3	-137.2	-11.7	.	.	38.5*	tim10-1 confirm=36.5*
O=C(Nc1cccc(F)c1)c1ccc2c(c1)OCO2	42.4	49.6*	18.8	65.4*	4.5	64.8*	68.1*	62.0*	6.2
O=C(NCCc1ccc(F)cc1)NC12CC3CC(CC(C3)C1)C2	49.4	25.1	32.7	10.6	-21.1	.	.	.	.
O=C1OC(N2CCN(C(=O)C3CCCO3)CC2)c2ccccc21 (stereo not given)	3.8	0.6	5.7	7.0	20.0	.	.	.	.
O=C(NCCc1ccccc1)C(c1cccs1)N(C(=O)c1csnn1)C1CC1 (stereo not given)	12.6	15.8	18.8	-7.8	-3.2	.	.	.	.
c1ccc(OCc2nnnn2-c2ccccc2)cc1	13.4	-10.8	27.5	-104.7	0.0	-66.3	-19.9	-36.1	.
CCCCNC(=O)[C@]1(C)CCC[C@@]2(C)C3CC[C@@]4(C)C[C@]3(CCC21)CC4=O (stereo not given in full)	26.6	59.4*	-2.0	53.9*	5.6	50.4*	60.0*	53.0*	14.9
SMILES	tim23-1 inh	TIM10 inh	tim10-1 inh	NLRP3 yeast inh	PfHsp90 set2	NALP3 confirm	Casp1 ASC ctr	NALP3 yeast rt	TIM10 conf	others
O=C(O)C1C2CCC(CC2)C1C(=O)N1CCN(Cc2ccc(F)cc2)CC1 (stereo not given)	6.8	-7.8	-6.3	19.2	-4.6	.	.	.	.
Cc1ccccc1-c1cc2c(nn1)-c1ccccc1C2=O	43.8	44.2*	28.2	60.6*	2.8	55.0*	25.8	35.8	30.1*
O=C(CCC(=O)NNC(=O)Nc1cccc(Cl)c1)NCc1ccccc1	2.9	-14.9	6.1	-0.1	-24.8	.	.	.	.
CCCCCCCCCCCCCCCC[n+]1ccc(C(N)=O)cc1	42.4	48.2*	-11.9	53.0*	103.9*	-9.6	.	.	-7.2
CC(=O)c1cccc(S(=O)(=O)Nc2cccnc2)c1	-0.2	-5.9	3.1	21.6	1.0	.	.	.	.
Cc1cc(O)cc2c(=O)c3ccccc3sc12	20.9	60.3*	36.0	78.6*	-10.1	92.2*	54.2*	62.8*	55.4*
O=c1[nH]ncc(NCc2ccc(Cl)cc2)c1Cl	7.0	10.2	-2.0	12.0	-23.3	.	.	.	.
Nc1ccc2c(c1Cl)C(=O)c1ccc(N)c(Cl)c1C2=O	.	.	.	.	5.9	.	.	.	.
CCCCCCCCCCCCCCCC[N+](C)(C)CCN(Cc1ccc(OC)cc1)c1ncccn1	93.3*	95.1*	97.2*	52.4*	106.2*	20.7	.	.	98.7*	tim10-1 confirm=97.8*;tim23-1 confirm=95.8*
N#C/C(=C/c1cccs1)c1nc2ccccc2[nH]1	34.0	49.7*	-4.8	80.3*	31.0	70.1*	83.5*	88.2*	-34.6
O=C(Nc1nccc(-c2cccs2)n1)c1ccccc1Cl	4.1	6.5	16.4	-3.6	-12.8	.	.	.	.
CCCCOc1ccc(CSCCNC(=S)Nc2ccccc2)cc1	33.8	42.3*	33.2	54.4*	-20.9	59.8*	61.9*	34.0	-0.4
C#CCOc1ccc2c3c(c(=O)oc2c1)CCCC3	57.4*	-0.2	38.7	59.0*	-8.0	61.8*	60.0*	35.3	.	tim23-1 confirm=49.8*
O=C(NCc1ccccc1)c1ccc(CS(=O)Cc2ccc(Cl)cc2)o1 (stereo not given)	1.9	10.3	6.4	10.1	16.1	.	.	.	.
Clc1ccc(OCc2nnnn2-c2ccccc2)cc1	29.9	6.8	38.9	-114.3	8.8	-41.1	.	.	.

Source: PubChem
